The text below walks through data of PubChem BioAssay AID995 (National Center for Advancing Translational Sciences (NCATS), 2007).

Each structure is given as a SMILES string. Hit rate of the full screen: of about 72,000 compounds, about 710 (0.99%) were called active. Roughly 7% stayed inconclusive and do not appear here. The sample as a whole holds a higher share of actives than the screen did. Values without a mark were called inactive. Calls come from the whole dose curve; as a rule, active = well fitted inhibition curve with a large enough effect; inconclusive = small, poorly fitted or top-dose-only effect; inactive = no such curve, though single readings can be large or run the other way.
% is set by controls: 0 for no effect and ±100 for the full control effect; potency is the fitted concentration of half-maximal effect.

This assay is described as follows: qHTS Assay for Inhibitors of the ERK Signaling Pathway using a Homogeneous Screening Assay. Note: nearly all actives have a fitted effect of over 55% in size. The settings on record: HEK293-V1b, vasopressin-stimulated pERK AlphaScreen; series mostly up to 57.5 µM; activity, negative = inhibition: at the top concentration. In short, it runs like this: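 HEK293 cells stably expressing V1b receptor, preincubated 30 min at 37 °C with compound, then stimulated 5 min with 25 nM vasopressin. Phospho-ERK by AlphaScreen SureFire after 5 h RT; normalized to DMSO and vasopressin; AC50 by Hill fit.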
For `C[C@@H]1/C=C\CC(=O)OC[C@H]2O[C@@H](C=C[C@@H]2O)[C@H](C)/C=C\CC(=O)OC[C@H]2O[C@H]1C=C[C@@H]2O`, the activity, negative = inhibition was 20.6% [at 11.5 µM].
Same read-out and setting: for `C=C1C([C@@]2(C)C(OC(C)=O)CC(=O)O[C@@](C)(COC(C)=O)C2CC(=O)OC)C(OC=O)C(OC(=O)C(O)C(C)CC)[C@]2(C)C(c3ccoc3)CC(=O)C12O` (some centres not stated) the value was 22.9%; for `O=C(Nc1ccccc1)N[C@H]1C[C@H](C(=O)O)Nc2cc(Cl)cc(Cl)c21`, -10.9%; for `CN(C)/C=N/c1cc(=O)n(C)c(=O)n1CC1CC1`, 0.0595%.
Still for that read-out and setting: for `Nc1nc2c(nc(Cl)n2C2OC(CO)C(O)C2O)c(=O)[nH]1` (configuration not stated) the value was -5.51%; for `Nc1nc(N)c2[nH]c(CNc3ccc(C(=O)O)cc3)nc2n1`, -2.04% [at 11.5 µM]; for `CCC[C@@H]1C[C@@]1(CCC)C(NC(=O)c1ccc(-c2ccccc2)cc1)c1cccc(Cl)c1` (some centres not stated), -2.63%.
On the same count and under the same terms, the result for `O=C(OCC(COC(=O)c1ccccc1)(COC(=O)c1ccccc1)COC(=O)c1ccccc1)c1ccccc1` reads 34.7%.
In the case of `O=C(CSc1nnc(-c2cccnc2)n1Cc1ccco1)c1ccc(Cl)c(Cl)c1`, the “activity, negative = inhibition” value was 10.5%.
Still for that read-out and setting: the result for `Cn1nnnc1SCC(=O)N1CCN(C(c2ccccc2)c2ccccc2)CC1` reads 2.32%; that for `COC(=O)[C@@]1(Cc2ccc(F)cc2)[C@H]2c3cc(C(=O)N4CCCC4)n(Cc4ccc(OC(F)(F)F)cc4)c3C[C@H]2CN1C(=O)c1ccccc1`, 4.38%; that for `CC(C)C1=CC2=CC[C@@H]3[C@](C)(CO)CCC[C@]3(C)C2CC1` (some centres not stated), 17.2%.
Same read-out and setting: for `O=C(O)CS(=O)c1ccc2c3c(cccc13)C(=O)c1ccccc1-2` (configuration not stated) the value was 22.7% [at 11.5 µM].
For `CC1C(O)CC2C(C(=O)O)=CO[C@@H](O[C@H]3OC(CO)C(O)C(O)C3O)C21` (some centres not stated), the “activity, negative = inhibition” value was -6.74%.
On to `Cn1c(=O)[nH]c(=O)c2c1nc(Br)n2CCCCSc1nc2ccccc2o1`, for which the Potency was 31.6 µM (active).
Consider `C=CC(=O)c1ccc2ccccc2c1`, for which the Potency is 10 µM (active).
In the case of `CC(=O)OCC(=O)C1CCC2C3CCC4=CC(=O)CC[C@@]4(C)C3CC[C@]12C` (some centres not stated), the “activity, negative = inhibition” value was -26.6%.
The same measure, in the same setting: for `COc1c(C(C)C)oc2cc3oc(=O)ccc3cc12` the value was 29.4%.
As for `Cc1ccc(NC(=O)c2cccc(N(C)C)c2)cc1NC(=O)c1ccc(O)cc1`, the “activity, negative = inhibition” value was -23%.
In the case of `C/C(=C\C(=O)c1ccccc1)Nc1cccc(O)c1`, the Potency is 7.94 µM (active).
Consider `CO[C@H]1COC(=O)C/C=C\[C@H](C)COC(=O)[C@@H](OCc2ccccc2)/C=C\[C@@H]1C`, for which the “activity, negative = inhibition” value is 0.999% [at 11.5 µM].
`COC1[C@H](OC(N)=O)C(O)[C@H](Oc2ccc3c(O)c(NC(=O)c4ccc(O)c(CC=C(C)C)c4)c(=O)oc3c2C)OC1(C)C` (some centres not stated): the “activity, negative = inhibition” value is 14.4%.
Same read-out and setting: for `Oc1ccc2c(c1)OCC1c3cc4c(cc3OC21)OCO4` (configuration not stated) the value was 3.05%.
On the same count and under the same terms, for `CCCCCn1c(SCCC(C)C)nc2c1c(=O)[nH]c(=O)n2C` the value was -28.8%.
In the case of `Clc1ccc(C=Nc2ccc3c(c2)Cc2ccccc2-3)c(Cl)c1`, the activity, negative = inhibition was 9.67% [at 11.5 µM].
Same read-out and setting: the result for `COC(=O)[C@@]1(Cc2ccccc2)[C@H]2c3cc(C(=O)N4CCCC4)n(Cc4ccc(C)o4)c3C[C@H]2CN1C(=O)c1ccccc1` reads -4.58%; that for `CC/C=C/C/C=C/C/C=C/CCCCCCCC(=O)OCC`, 26%.
The same measure, in the same setting: for `Nc1nc2[nH]c(=O)c(=O)[nH]c2c(=O)[nH]1` the value was -3.19%.
Regarding `O=C1c2ccccc2C(Nc2ccc3c(c2)OCCO3)N1Cc1ccco1` (configuration not stated), the Potency was 25.1 µM (active).
As to `COc1ccc2c3c1OC1CC(O)C=C[C@@]31CCN(C)C2` (some centres not stated), the “activity, negative = inhibition” value was 14%.
Same read-out and setting: for `Cc1ccccc1NC(=O)CNc1ccccc1N1CCCCC1` the value was -6.19%; for `Cc1oc2nc(SCC(=O)NCc3cccnc3)nc(N)c2c1C`, -19.1%.
With `Cc1noc(C)c1-c1nccc(N2CCOCC2)n1`, the “activity, negative = inhibition” value was -10.5%.
`C#CCCCCCCCCCCCCCCCC(=O)O`: the “activity, negative = inhibition” value was 9.99%.
With `COc1ccccc1-c1nnc(SCC(=O)N2CC(C)CC(C)C2)o1` (configuration not stated), the “activity, negative = inhibition” value was 14.3%.
`CCOC(=O)c1cnc(SCC(=O)NCc2ccco2)nc1N`: the Potency is 25.1 µM (active).
As for `Cc1nc2nc(SCC(=O)NCc3ccco3)nn2c(C)c1Cc1ccccc1`, the Potency result was “inactive”.
With `Cn1c(=O)c(-c2ccccc2)nc2cnc(N3CCNCC3)nc21`, the Potency entry was “inactive”.
On the same count and under the same terms, for `Fc1ccc2[nH]c3c(N4CCSCC4)ncnc3c2c1` the value was 12.6 µM (active).
With `c1ccc(COc2nsnc2N2CCOCC2)cc1`, the Potency is 25.1 µM (active).
On to `CC1(C)C=CC(=O)[C@]2(C)C1CC(=O)[C@]1(C)C2CC[C@@]2(C)C(c3ccoc3)OC(=O)C3OC321` (some centres not stated), for which the “activity, negative = inhibition” value was -1.1%.
As to `O=C(NCCN1CCOCC1)c1c(F)c(F)c(F)c(F)c1F`, the “activity, negative = inhibition” value was -4.02%.
On the same count and under the same terms, for `CCC1=C(OC(=O)N(CC)CC)N2C(=O)OC(=NCCc3c[nH]c4ccccc34)[C@]2(C)[C@H]2C1=CC[C@H]1C(=O)N(CC)C(=O)[C@H]12` the value was -0.77%; for `COc1ccccc1-c1nnc(SCC(=O)Nc2cc(C)on2)o1`, -0.126%; for `CC(=O)c1ccc(-n2nnnc2SCC(=O)N2CCN(C(=O)c3ccco3)CC2)cc1`, -14%.
With `CC(C)CO`, the “activity, negative = inhibition” value is 7.21%.
The same measure, in the same setting: for `COc1ccc(-c2nc(SCC(=O)N3CCOCC3)n[nH]2)cc1` the value was -13.4%.
